Screening results from PubChem BioAssay.
Tb PFK inh-1 = qHTS Assay to Find Inhibitors of T. brucei phosphofructokinase | ATP-dependent 6-phosphofructokinase (Trypanosoma brucei brucei), O15648 | T. brucei PFK, ADP-Glo luminescence | AID 485367, 2010 | Potency, µM (top dose mostly 57.5 µM), usual class: inhibitors | 0.17% of 330,000 active; note: nearly all actives have a fitted effect of over 60% in size
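In TEA buffer at pH 8.0 with 5 mM MgCl2, enzyme (1.25 nM) converted F6P (0.5 mM) and ATP (0.1 mM) for 45 min at room temperature. ADP product was read by luciferase luminescence.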
VDR inhibitor = Inhibitors of the vitamin D receptor (VDR): qHTS; Vitamin D3 receptor (Homo sapiens), P11473; VDR-SRC2-3 peptide fluorescence polarization, 2 h; Potency, µM, usual class: inhibitors; 0.93% of 400,000 active
Target sequence (P11473 whole entry, looked up): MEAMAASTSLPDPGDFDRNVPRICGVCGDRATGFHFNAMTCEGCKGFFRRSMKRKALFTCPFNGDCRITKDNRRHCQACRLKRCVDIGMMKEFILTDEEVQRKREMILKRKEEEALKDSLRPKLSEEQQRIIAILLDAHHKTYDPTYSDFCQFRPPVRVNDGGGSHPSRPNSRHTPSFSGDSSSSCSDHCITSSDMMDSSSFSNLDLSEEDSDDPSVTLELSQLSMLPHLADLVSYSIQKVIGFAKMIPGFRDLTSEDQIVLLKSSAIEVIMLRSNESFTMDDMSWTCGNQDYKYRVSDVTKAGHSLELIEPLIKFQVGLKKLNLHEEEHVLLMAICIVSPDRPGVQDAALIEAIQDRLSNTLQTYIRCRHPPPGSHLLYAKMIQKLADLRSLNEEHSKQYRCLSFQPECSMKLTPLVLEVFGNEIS
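Signal is fluorescence polarization, reporting how far test compounds block the interaction of VDR with the SRC2-3 coregulator peptide after a 2 h room-temperature incubation.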
GLS inh = qHTS for Inhibitors of Glutaminase (GLS). 0.21% of 410,000 active. GLS enzymatic activity, qHTS titration. AID 624170, 2012. Glutaminase kidney isoform, mitochondrial (Homo sapiens), O94925. Potency, µM (series often up to 45.5 µM), most hits filed as inhibitors
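Assay buffer: 45 mM KH2PO4 pH 8.2, 0.02% Tween-20. hKGA acts on L-glutamine (1 mM solution added); product glutamate is reported by an oxidase/peroxidase Amplex Red coupling, with fluorescence taken at baseline and 30 min.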
Pin1 inh = qHTS Assay to Find Inhibitors of Pin1. Potency, µM (doses to about 115 µM), most hits filed as inhibitors. Pin1 FP peptide displacement, HiFluor488, 10 min. 0.009% of 390,000 active. Peptidyl-prolyl cis-trans isomerase NIMA-interacting 1 (Homo sapiens), Q13526. AID 504891, 2011; active = well fitted inhibition curve with a large enough effect in the polarisation, with a control signal flat, not every such curve was filed as active; inconclusive = small, poorly fitted or top-dose-only effect, or effect the other way, or a change in a side signal; inactive = no such curve, though single readings can be large or run the other way; the % refers to the polarisation
Target sequence (Q13526 whole entry, looked up): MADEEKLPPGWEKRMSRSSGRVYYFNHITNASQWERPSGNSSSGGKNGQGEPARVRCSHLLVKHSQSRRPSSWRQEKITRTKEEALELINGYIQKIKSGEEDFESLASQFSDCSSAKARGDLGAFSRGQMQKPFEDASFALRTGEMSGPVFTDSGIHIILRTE
PGK inhibitor = qHTS Assay to Find Inhibitors of Phosphoglycerate Kinase; Phosphoglycerate kinase, glycosomal (Trypanosoma brucei brucei), P07378; AID 602233, 2012; Potency, µM (top dose mostly 57.5 µM), most hits filed as inhibitors; PGK/GAPDH coupled, Kinase-Glo luminescence, 60 min; 0.043% of 380,000 active; note: nearly all actives have a fitted effect of over 60% in size
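Recombinant glycosomal PGK reaction used 1,3-bisphosphoglycerate generated in-well by GAPDH (100nM final) in 100mM TEA pH 7.6, 5mM MgCl2, 0.01% Tween-20. After 60 minutes at room temperature, ATP was read by Kinase-Glo Plus luminescence end-point.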
Tb PFK KinaseGlo = Tb PFK orthogonal confirmatory assay using ATP depletion (Kinase-Glo Plus) as an alternative measure of Tb PFK activity: Hit Validation | shares compounds with Tb PFK inh-1 | Tb PFK enzyme, ATP depletion, Kinase-Glo Plus luminescence | Potency, µM (titrated, usually from 57.5 µM) | 47% of 1,100 active; calls by dose curve; note: nearly all actives have a fitted effect of over 60% in size
Tb PFK inh-2 = Inhibitors of T. brucei phosphofructokinase: Hit Validation | Potency, µM (top dose mostly 57.5 µM), most hits filed as inhibitors | AID 504637, 2011 | 41% of 1,100 active | shares compounds with Tb PFK inh-1 | purified T. brucei PFK, ADP-Glo luminescence, 45 min; note: nearly all actives have a fitted effect of over 60% in size
USP1 UbRho = Inhibitors of USP1/UAF1: Hit Validation in Primary Assay | Potency, µM (doses to about 114 µM), actives largely listed as inhibitors | shares compounds with VDR inhibitor | 50% of 50 active | AID 540327, 2011 | Ub-Rhodamine cleavage, fluorescence kinetic read
VDR confirm = qHTS for Inhibitors of the vitamin D receptor (VDR): Hit Validation in Primary Screen; shares compounds with VDR inhibitor; Potency, µM, usual class: inhibitors; AID 602199, 2012; VDR-coactivator inhibition assay, qHTS confirmation; 89% of 840 active
VDR FP = qHTS for Inhibitors of the vitamin D receptor (VDR): Hit Validation using a Fluorescein Assay; VDR-coactivator binding, fluorescein fluorescence polarization; 48% of 840 active; shares compounds with VDR inhibitor; Potency, µM (highest dose often 57.1 µM), hits mostly inhibitors
VDR bla = qHTS for Inhibitors of the vitamin D receptor (VDR): Hit Validation using a Beta-Lactamase Assay; Potency, µM (highest dose often 46.1 µM), hits mostly inhibitors; 23% of 840 active; AID 602202, 2012; shares compounds with VDR inhibitor; VDR beta-lactamase reporter cells, FRET ratio; cells co-treated with VDR agonist LG190178
VDR cytotox = qHTS for Inhibitors of the vitamin D receptor (VDR): Hit Validation using a Cytotoxicity Assay. AID 602204, 2012. Potency, µM (titrated, usually from 48.3 µM), most hits filed as cytotoxic. shares compounds with VDR inhibitor. cytotoxicity counter-screen, cell viability, qHTS. 18% of 840 active; note: nearly all actives have a fitted effect of over 75% in size
A number is an active result. An excerpt weighted towards active compounds, which were near 1.1% of everything screened. Unless noted, calls come from the whole dose curve; as a rule, active = well fitted curve in the direction sought with a large enough effect; inconclusive = small, poorly fitted or top-dose-only effect, or another doubt; inactive = no such curve, though single readings can be large; an effect the other way counts as inactive or inconclusive.

COc1cc2c(cc1O)[C@H]1Cc3ccc(OC)c(O)c3CN1CC2 was read as VDR inhibitor inactive, Tb PFK KinaseGlo inactive, Tb PFK inh-2 inactive and USP1 UbRho inconclusive.
`Cc1cccn2c(=O)cc(COc3cccc(NC(=O)COc4ccc(F)cc4)c3)nc12` gave VDR inhibitor inactive, GLS inh inactive, Pin1 inh inactive and PGK inhibitor inactive.
O=C(NN1C(=O)CSC1=S)C(=O)NN1C(=O)CSC1=S was read as Tb PFK inh-1 inconclusive, VDR inhibitor inactive, GLS inh inactive, PGK inhibitor inactive, Tb PFK KinaseGlo inconclusive and Tb PFK inh-2 inactive.
O=C(/C=C1\C(=O)Nc2ccccc21)/C=C1\C(=O)Nc2ccccc21 was read as Tb PFK inh-1 inconclusive, VDR inhibitor 56µM, GLS inh inactive, Pin1 inh inconclusive, PGK inhibitor inactive, Tb PFK KinaseGlo 1.7µM, Tb PFK inh-2 4.8µM, VDR confirm 12, VDR FP inconclusive, VDR bla inconclusive and VDR cytotox inconclusive.
`C[C@@]12CC[C@H]3[C@@H](CC[C@@H]4C[C@H]5S[C@H]5C[C@]43C)[C@H]1CC[C@H]2O` gave VDR inhibitor inconclusive and GLS inh inactive.
For CC1CC[C@@]2(NC1)OC1CC3C4CC[C@@H]5CC(O)CC[C@@]5(C)C4CC[C@]3(C)C1C2C (stereo not given in full) the results were VDR inhibitor inactive and GLS inh inactive.
COc1ccc(OC)c(-c2c3cc(O)c(=O)cc-3oc3cc(O)c(O)cc23)c1 was read as Tb PFK inh-1 9.5µM, VDR inhibitor 25µM, GLS inh inactive, Pin1 inh inconclusive, PGK inhibitor inconclusive, Tb PFK KinaseGlo inconclusive, Tb PFK inh-2 3.8µM, VDR confirm 24, VDR FP inconclusive, VDR bla inactive and VDR cytotox inconclusive.
For CCc1c(C)sc(NC(=O)c2ccoc2C)c1C(N)=O the results were Tb PFK inh-1 inconclusive, VDR inhibitor 35µM, GLS inh inconclusive, Pin1 inh inactive, PGK inhibitor inactive, Tb PFK KinaseGlo 3.4µM, Tb PFK inh-2 8.5µM, VDR confirm 6.7, VDR FP inconclusive, VDR bla inactive and VDR cytotox inactive.
`[N-]=[N+]=CC(=O)OCC(N)C(=O)O` (stereo not given) gave VDR inhibitor inactive and GLS inh inactive.
`ClC(Cl)(c1nnnn1-c1ccccc1)c1nnnn1-c1ccccc1` gave Tb PFK inh-1 11µM, VDR inhibitor 3.5µM, GLS inh 10µM, Pin1 inh inactive, PGK inhibitor inactive, Tb PFK KinaseGlo 3.4µM, Tb PFK inh-2 11µM, VDR confirm 3.4, VDR FP inconclusive, VDR bla inconclusive and VDR cytotox 16µM.
O=[N+]([O-])c1ccc(Sc2cccc[n+]2[O-])c2nonc12 was read as Tb PFK inh-1 11µM, VDR inhibitor 8.9µM, GLS inh 11µM, Pin1 inh inconclusive, PGK inhibitor inconclusive, Tb PFK KinaseGlo 2.7µM, Tb PFK inh-2 9.5µM, VDR confirm 6, VDR FP inconclusive, VDR bla 3.7µM and VDR cytotox inconclusive.
`Cc1ccc(S(=O)(=O)NCCC(=O)Nc2ccc(Cl)cc2C(=O)c2ccccc2)cc1` gave Tb PFK inh-1 inactive, VDR inhibitor inactive, GLS inh inactive, Pin1 inh inactive and PGK inhibitor inactive.
For C=C(C)C(=O)CP(=O)(OCC)OCC the results were VDR inhibitor inactive.
CCn1c(=O)c(C(=O)Nc2nc3ccccc3[nH]2)c(O)c2ccccc21 was read as Tb PFK inh-1 inconclusive, VDR inhibitor inactive, GLS inh inactive, Pin1 inh inactive, PGK inhibitor inactive, Tb PFK KinaseGlo inactive and Tb PFK inh-2 inconclusive.
`CC[C@H](O)C(C[C@H](C)N(C)C)(c1ccccc1)c1ccccc1` gave GLS inh inactive.
Screening CC1=C(C(=O)O)N2C(=O)C(NC(=O)c3nn(C)cc3[N+](=O)[O-])C2SC1 (stereo not given) returned Tb PFK inh-1 inactive, VDR inhibitor inconclusive, GLS inh inactive, Pin1 inh inactive and PGK inhibitor inactive.
`CC(=O)NC1=NN(C(C)=O)C(C)(c2ccccc2)S1` (stereo not given) gave Tb PFK inh-1 inconclusive, VDR inhibitor inactive, GLS inh inactive, Pin1 inh inactive, PGK inhibitor inactive, Tb PFK KinaseGlo inactive and Tb PFK inh-2 inactive.
CCOc1cc(/C=C\[N+](=O)[O-])ccc1OCC(=O)N1CCOCC1 was read as Tb PFK inh-1 inconclusive, VDR inhibitor 28µM, GLS inh inactive, Pin1 inh inactive, PGK inhibitor inactive, Tb PFK KinaseGlo inactive, Tb PFK inh-2 inconclusive, VDR confirm 27, VDR FP inconclusive, VDR bla inconclusive and VDR cytotox inconclusive.
For O=C1CCC(C(=O)Nc2cccc(S(=O)(=O)Nc3ccccc3F)c2)=NN1 the results were Tb PFK inh-1 inconclusive, VDR inhibitor 25µM, GLS inh inactive, Pin1 inh inactive, PGK inhibitor inactive, Tb PFK KinaseGlo 3.4µM, Tb PFK inh-2 9.5µM, VDR confirm inconclusive, VDR FP inconclusive, VDR bla inactive and VDR cytotox inactive.
